Screening results: PubChem BioAssay, Buhrlage Lab, Dana-Farber Cancer Institute and Novartis Institutes for BioMedical Research (Cambridge, Mass)
USP10 block – inhibitors of human USP10 deubiquitinase; purified USP10, Ub-rhodamine fluorescence, 60 min; inhibition, % at 20 µM; actives 1.1% (n = 47,000); Ubiquitin carboxyl-terminal hydrolase 10 (Homo sapiens), Q14694
USP7 block – inhibitors of human USP7 deubiquitinase | purified USP7, Ub-rhodamine cleavage fluorescence | actives 0.3% (n = 47,000) | inhibition, % at 20 µM
UCHL1 block – inhibitors of human UCHL1 deubiquitinase. actives 0.2% (n = 47,000). inhibition, % at 20 µM. purified UCHL1, Ub-rhodamine cleavage fluorescence
Target sequence (P09936 whole entry, looked up): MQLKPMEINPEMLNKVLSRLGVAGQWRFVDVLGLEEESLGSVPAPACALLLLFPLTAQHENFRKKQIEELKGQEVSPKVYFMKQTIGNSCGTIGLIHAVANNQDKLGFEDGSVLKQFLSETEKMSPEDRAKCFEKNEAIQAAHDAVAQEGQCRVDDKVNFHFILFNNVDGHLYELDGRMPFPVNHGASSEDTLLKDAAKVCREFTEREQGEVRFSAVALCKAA
USP8 inh – inhibitors of human USP8 deubiquitinase; purified USP8, Ub-rhodamine cleavage fluorescence, 30 min; actives 4.2% (n = 47,000); Ubiquitin carboxyl-terminal hydrolase 8 (Homo sapiens), P40818; inhibition, % at 20 µM
Large screens that a line does not name were inactive. Most compounds without a hit are left out; they make up all but 4.6% or so of the library. No stated cut-off is given here; in the data, active means inhibition above about 30%; inactive means the rest.

O=C(COC(=O)c1n[nH]c2ccccc12)Nc1ccc(N2CCCCC2)cc1	none
Cc1cccc(CNC(=O)Cn2cnc3c(c(C)c(C)n3-c3ccccc3)c2=O)c1	USP8 inh 36.1
COc1ccc2c(c1)CC(C(=O)Nc1cc(C)ccc1OC)CO2 (stereo not given)	none
CCCc1ccc(C(=O)[C@@H]2[C@@H](C(=O)c3cccs3)N3c4ccc(C)cc4C(C)=C[C@@H]3[C@@]23C(=O)Nc2ccccc23)cc1	USP10 block 37.5, USP7 block 32.9, USP8 inh 66.7
O=c1oc2ccccc2cc1-c1nc(-c2ccc(Oc3ccccc3)cc2)cs1	USP7 block 70, USP8 inh 53
Cn1c(=O)n(CC(=O)Nc2ccc(F)c(Cl)c2)c(=O)c2ccccc21	none
O=c1c2nc(-c3ccc(F)cc3)cn2ccn1-c1ccc2c(c1)CCC2	none
Cc1ccc(-c2cc(C(F)F)n3ncc(C(=O)Nc4ccc(O)cc4)c3n2)cc1	USP10 block 44.3, USP8 inh 60.4
O=C(Nc1ccccc1)c1c(O)c2cnn(Cc3ccccc3)c2[nH]c1=O	USP8 inh 56.8
O=C(Cc1cc(-c2ccc(Cl)cc2)on1)NCCc1ccccc1	USP8 inh 53.1
CCCn1cc(C(=O)N2CCC3(CC2)CC2(CO3)Nc3ccccc3-n3cccc32)c(C)n1 (stereo not given)	USP8 inh 93.9
O=C(Nc1cc(S(=O)(=O)Nc2ccc(Cl)cc2)ccc1O)c1cc2c(s1)CCC2	USP10 block 70.3, USP7 block 59.6, UCHL1 block 33.3, USP8 inh 98.5
Clc1ccc2c(c1)NC1(CCN(Cc3cccnc3)CC1)N1CCN=C21	none
O=C(Cn1cnc(-c2ccccc2)cc1=O)Nc1ccc(Oc2ccccc2)cc1	USP8 inh 45.9
CN1[C@@H](CCC(=O)N2CCCC2)CNC(=O)[C@@H]2[C@H]1CCN2Cc1csnn1	none
O=C(/C=C/c1cnc2ccccc2c1)NCc1ccccc1	none
CC(C)(C)c1ccc(S(=O)(=O)Nc2ccc(Cc3ccncc3)cc2)cc1	none
COc1ccc(C2CCCCCN2C(=O)Cn2ccccc2=O)cc1 (stereo not given)	USP8 inh 67
Cn1c(NC(=O)c2ccco2)c(-c2ccc3c(c2)OCO3)c(=O)c2ccccc21	none
COc1ccc(-c2nc(CNC(=O)c3ccccc3C)cs2)cc1	USP7 block 57.1
COc1ccc(N2C(=O)[C@@H]3[C@H]4c5ccccc5C=CN4C(C(=O)Nc4ccc5c(c4)OCO5)[C@@H]3C2=O)cc1 (stereo not given in full)	USP8 inh 87.4
Cc1ccc2c(c1)N(S(C)(=O)=O)CCC(C(=O)NCc1ccccc1C)O2 (stereo not given)	none
CCOc1ccc(CCn2c(Sc3ncccn3)nnc2-c2ccc(OC)cc2)cc1OCC	none
Cc1cccc(Cl)c1NC(=O)Nc1ccc(NC(=O)c2ccccc2O)cc1	USP10 block 38.8, USP8 inh 41.6
COc1ccc(N2CCN(c3ccc(Cl)cc3[N+](=O)[O-])CC2)cc1	USP8 inh 33
CCc1cc(C(=O)N2CCCCC2c2nnc(-c3cnccn3)o2)cs1 (stereo not given)	none
N#Cc1c(-c2ccccc2Cl)c2c([nH]c1=O)-c1ccccc1CC2	USP8 inh 47.5
COc1cccc(CNC(=O)Cn2cnc3c(c(C)c(C)n3-c3ccccc3)c2=O)c1	none
COc1ccc(NC(=O)Cn2c(=O)n(CCC(=O)NCc3ccccc3)c(=O)c3sccc32)cc1Cl	USP10 block 49.2
CN1CC[C@@H]2[C@H]1C(=O)NC[C@H](CCC(=O)N1CCN(c3ccccn3)CC1)N2C	USP8 inh 72
CC(=O)Nc1cc(C(=O)NC2CCCC2)c2ccc(C)nc2c1	USP8 inh 34
COc1ccc(CNC(=O)c2ccccc2NC(=O)c2ccc(F)cc2)cc1	none
CCOc1ccc(-n2c(=O)c3sccc3n(CC(=O)Nc3cccc(C)c3)c2=O)cc1	USP10 block 41.0
CN(C)C(=O)C1(Cc2cc(-c3ccccc3)no2)CCCN(C(=O)Cc2ccccc2F)C1 (stereo not given)	none
COC(=O)C1(Cc2ccc(O)cc2)OC(=O)C(O)=C1c1ccc(O)cc1 (stereo not given)	UCHL1 block 36.9
COc1cccc(NC(=O)c2ccccc2NC(=O)Cc2ccccc2OC)c1	none
CC(C)CN1C(=O)CCc2cc(NS(=O)(=O)c3cccc(C#N)c3)ccc21	none
NC(=O)c1nc(-c2ccc(OCc3ccccc3)cc2)nc2c1[nH]c(=O)n2-c1ccc2c(c1)OCO2	USP8 inh 49.3
COc1cc(O)c2c(=O)oc3c(O)c(OC)cc(C)c3c2c1	none
